The list is not random: actives were taken first. Their share in the collection is about 0.52%.
TRPML1 agonist: agonists of human TRPML1 channel; Q9GZU1; TRPML1-expressing cells, Ca2+ dye fluorescence, FDSS; activation, % (no concentration beside the values); 410,000 compounds, 0.12% hits; AID 624414; in the data active means activation above about 50%; inconclusive means mostly about 30% to 49%; further: 0% is about no effect
Target sequence (Q9GZU1 whole entry, looked up): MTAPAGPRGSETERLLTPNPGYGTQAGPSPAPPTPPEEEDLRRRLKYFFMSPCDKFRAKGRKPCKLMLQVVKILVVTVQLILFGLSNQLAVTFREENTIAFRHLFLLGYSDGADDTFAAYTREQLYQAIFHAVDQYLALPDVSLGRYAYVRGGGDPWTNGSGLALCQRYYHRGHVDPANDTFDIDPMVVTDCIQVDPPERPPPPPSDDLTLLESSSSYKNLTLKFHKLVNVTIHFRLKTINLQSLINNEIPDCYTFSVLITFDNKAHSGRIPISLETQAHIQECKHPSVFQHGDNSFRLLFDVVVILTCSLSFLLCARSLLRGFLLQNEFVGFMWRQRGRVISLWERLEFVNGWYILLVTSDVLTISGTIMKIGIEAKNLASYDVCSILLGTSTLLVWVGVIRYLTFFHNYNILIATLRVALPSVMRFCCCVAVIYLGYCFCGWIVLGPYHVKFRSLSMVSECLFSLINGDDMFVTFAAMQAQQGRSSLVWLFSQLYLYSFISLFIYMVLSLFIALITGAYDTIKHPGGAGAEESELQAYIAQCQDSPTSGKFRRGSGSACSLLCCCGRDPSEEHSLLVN
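Kinetic FDSS Ca2+ read in Tet-induced TRPML1-DL cells (ABD Ca8 dye plus quencher, 45-90 min RT loading): baseline, then compound, then 110 s agonist window; EC80 agonist 54-4 at 4uM final added afterwards for a 110 s antagonist window.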
TRPML1 inh: inhibitors of human TRPML1 channel | Q9GZU1 | TRPML1-inducible cells, Ca2+ dye fluorescence, FDSS; stronger effect = lower value; inhibition of EC80 agonist-evoked calcium signal | activity change, negative = inhibition, % (no concentration beside the values) | 390,000 compounds, 0.02% hits; in the data active means activity change below about -50%; inconclusive means between about -30% and that limit;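 further: stimulus is agonist 54-4 at its EC80 concentration; on the % scale 0 is the no-effect control and ±100 the full control effect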
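Calcium fluorescence in TRPML1-DL cells induced overnight with Tet: a 110 s read after compound pin addition, then a 110 s antagonist read after challenge with 54-4 at 4 uM final (EC80).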
PINK1 expr mod: PINK1 expression modulation; PINK1 immunofluorescence, high-content cytometry, 24 h; 410,000 compounds, 0.2% hits; Potency, µM (series often up to 76.6 µM), inactives show at the top dose activation (PINK1 increase), hits mostly activators; active means well fitted activation curve with a large enough effect; inconclusive means small, poorly fitted or top-dose-only effect; cell line not stated here; further: potency means the concentration at half of the fitted maximal effect; % of control where 0% means no effect; nearly all actives have a fitted effect of over 65% in size
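Readout is PINK1 immunofluorescence, quantified alongside mitochondrial, cell and nuclear markers by laser-scanning microplate cytometry. Cells from a stable line were exposed to compound titrations (5 concentrations) for 24 hours, with CCCP controls.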
Vif-APOBEC3F blk: blocks the Vif interaction with APOBEC3F. 390,000 compounds, 0.2% hits. AID 602313. HeLa A3F-eYFP + Vif (tagged APOBEC3F with the HIV-1 protein that degrades it), YFP fluorescence increase. Potency, µM (titrated, usually from 46.1 µM), for inactives: top-dose activity, negative = active; further: potency means the concentration at half of the fitted maximal effect; % of control where 0% means no effect; nearly all actives have a fitted effect of over 65% in size
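HeLa cells stably expressing Vif plus C-terminally eYFP-tagged A3F were seeded, incubated overnight at 37 deg C, dosed with compound, incubated overnight again at 37 deg C. Yellow fluorescence (Ex 488/Em 500-530) reported blocked Vif-mediated A3F-eYFP degradation.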
Vif-A3G inh: inhibitors of Vif-APOBEC3G interaction | Q9HC16 | HeLa A3G-eYFP + Vif (tagged APOBEC3G with the HIV-1 protein that degrades it), YFP fluorescence, overnight | Potency, µM (top dose mostly 46.1 µM), without a hit: at the top dose activity, negative = active, actives largely listed as inhibitors | 410,000 compounds, 0.076% hits | AID 602310; further: potency means the concentration at half of the fitted maximal effect; on the % scale 0 is the no-effect control and ±100 the full control effect; nearly all actives have a fitted effect of over 60% in size
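Read-out is eYFP fluorescence (Ex 488/Em 500-530) from Vif-expressing HeLa A3G-eYFP cells; more signal means A3G escaped Vif-mediated degradation. Cells plated overnight, compound pinned in, incubated overnight at 37 deg C.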
* hit, by the source's call; ? = inconclusive; . = no result shown; [ ] = dose if it differs, or a comment. Unless noted, the call rests on the fitted dose curve; in most records, active means well fitted curve in the direction sought with a large enough effect; inconclusive means small, poorly fitted or top-dose-only effect, or another doubt; inactive means no such curve, though single readings can be large; an effect the other way counts as inactive or inconclusive.

SMILES	TRPML1 agonist	TRPML1 inh	PINK1 expr mod	Vif-APOBEC3F blk	Vif-A3G inh
C[C@H](O)[C@@H]1CN2CCc3c([nH]c4ccccc34)[C@@H]2C[C@@H]1N(C)Cc1cc(Cl)cc(Cl)c1	69*	-4	2%	-3%	-6%
Nc1nc(-c2ccccc2)c(-c2ccccc2)n1N	.	.	0%	?	-12%
O=c1[nH]c(NCc2ccco2)nnc1Cc1ccccc1Cl	2	-3	9%	.	13µM*
CN(C)/C=C1\C=Cc2ccccc21	0	.	1%	.	-3%
NS(=O)(=O)c1cccc(NC(=O)CSc2n[nH]c(-c3ccccc3Br)n2)c1	2	32	1%	4%	0%
Cn1nc(C(C)(C)C)c(NC(=O)c2cccs2)c1C(C)(C)C	78*	-17	-1%	-15%	-4%
COc1ccc(N/C=C/c2nc(SC)nnc2C)cc1	4	15	4%	22µM*	-18%
C=CCn1c(SCC(=O)N(C)C)nc2sc3c(c2c1=O)CCC3	1	-22	0%	4%	4%
CCSc1nsc(NC(=O)Nc2cccc(F)c2)n1	3	9	?	-4%	2%
Cc1cc(C)cc(-n2c3ccc(NC(=O)Cc4cccc5ccccc45)cc3c(=O)n2C)c1	-1	.	0%	.	?
CCN(CC)S(=O)(=O)c1cccc(NC(=O)C2SC(=Nc3ccc(C)cc3C)C(C(=O)NCC3CCCO3)=C2N)c1 (centres undefined)	0	6	25µM*	-7%	-1%
O=C(COC(=O)COc1ccccc1)Nc1ncc([N+](=O)[O-])s1	0	-12	2%	4%	0%
O=C(Nc1ccccc1-c1nc2ccccc2[nH]1)c1ccc(S(=O)(=O)N2CCCCC2)cc1	1	-3	-3%[38.3 µM]	-3%	2%
CN(C)S(=O)(=O)c1cccc(C(=O)OCC(=O)Nc2sccc2C#N)c1	1	10	-1%	-5%	-12%
Nc1[nH]c(C(=O)c2ccccc2)c(-c2ccncc2)c1C(=O)NC1CC1	0	.	1%	.	.
Cc1ccc(C)c(N2CCN(C(c3ccccc3)c3nnnn3C(C)(C)C)CC2)c1 (centres undefined)	86*	.	1%	.	.
Clc1ccccc1/C=N/NC1=Nc2cccc3cccc1c23	3	18	?	5.6µM*	?
Cc1[nH]c2ccccc2c1/C=C/c1ccc2ccccc2n1	23	.	.	.	11µM*
CC1=CC(=O)C(C(C)C)=C/C1=N/OS(=O)(=O)c1ccccc1	50*	-5	-1%	10%	?
CC(C)(C)c1ccc(C(=O)NCCC(=O)N2CCN(c3ncccn3)CC2)cc1	69*	-14	1%	.	1%
CCCCn1nnnc1C(c1cc2ccccc2o1)N1CCN(c2c(C)cccc2C)CC1 (centres undefined)	1	.	3%	.	.
COc1cc(/C=N\Nc2ccc([N+](=O)[O-])cc2)ccc1OCC(=O)Nc1ccc(C)c(C)c1	1	16	12%	10µM*	-1%
Cc1ccc(N(C(=O)Cn2nnc(-c3ccc(F)cc3)n2)C(CC(C)C)C(=O)NCC2CCCO2)cc1 (centres undefined)	2	8	2%	-4%	1%
O=C(N/N=C/c1cccc(F)c1)c1c(O)c2ccccc2[nH]c1=O	0	5	2.8µM*	-17%	0%
CN(CC(=O)Nc1ccc(Cl)c(Cl)c1)C1CCCCC1	0	2	40µM*	-8%	-1%
SMILES	TRPML1 agonist	TRPML1 inh	PINK1 expr mod	Vif-APOBEC3F blk	Vif-A3G inh
O=C(Nc1nc(-c2ccccn2)cs1)C1CCCC1	1	3	0%	7.1µM*	-2%
Nc1c(C(=O)N/N=C/c2ccccc2Cl)oc2nc(-c3ccccc3)cc(-c3ccco3)c12	2	0	9%	7.1µM*	?
N#Cc1ccc(-c2cccnc2)nc1SCC(=O)Nc1sc2c(c1C#N)CCC2	1	1	?	-11%	?
Cc1c(N=C2N=C(NC(=O)c3ccc(F)cc3)c3ccccc32)c(=O)n(-c2ccccc2)n1C	0	-2	40µM*	-11%	-1%
COc1cc(/C=C2\SC(=Nc3ccccc3OC)NC2=O)ccc1O	2	13	0%	?	?
Cc1ccc2nc(SC(C)C(=O)N3CCOCC3)[nH]c2c1 (centres undefined)	-1	-27	0%	1%	0%
Cc1nn(C(C)C(=O)NCc2ccco2)c(C)c1[N+](=O)[O-] (centres undefined)	-1	-9	0%	-2%	0%
N#Cc1c(NC(=O)CSc2nc(N)cc(=O)[nH]2)sc2c1CCCC2	0	3	6%	2%	3%
CCS(=O)(=O)c1ccc2oc(SCC(=O)NC(C)C3CC4CCC3C4)nc2c1 (centres undefined)	0	3	4%	10%	-6%
CCN1/C(=C/C=C/c2sc3ccccc3[n+]2CC)Sc2ccccc21	0	-4	?	-26%	4%
COc1ccc2cc(/C=C/C(=O)N3CCN(CC(=O)N4CCCCCC4)CC3)ccc2c1	-1	13	0%	6%	0%
O=C(Oc1ccc2ccccc2c1)c1ccco1	2	33	-3%	1%	-3%
COc1cc(/C=C2\SC(=Nc3cccnc3)NC2=O)cc(OC)c1OC	4	0	8%	25µM*	?
Cc1nc2cc(Cl)ccc2c(=O)n1Cc1ccncc1	1	16	0%	1%	-2%
O=C(O)C1OCC2(CO1)COC(C(=O)O)OC2 (centres undefined)	0	9	1%	8%	0%
N#C/C(=C\c1ccc(OC(=O)c2ccc(Cl)s2)cc1)c1nc2ccccc2[nH]1	1	-7	7%	1%	0%
O=C(N/N=C/c1cccc([N+](=O)[O-])c1)c1c[nH]c2ccccc12	0	17	2%	7%	2%
CC(C)CCNC(=S)Nc1ccc([N+](=O)[O-])cc1	1	5	?	-4%	0%
O=C(Nc1ccc2oc(-c3ccccc3)nc2c1)c1ccc2c(c1)OCCO2	0	36	13µM*	8%	-13%
CSc1ncccc1C(=O)NCC1Cc2cc(F)cc(-c3cncnc3)c2O1 (centres undefined)	.	.	1%	.	.
CCCCNc1c(-c2ccc(Sc3ccc(OC)cc3)cc2)nc2cc(C)ccn12	1	21	28µM*	-1%	2%

Bioassay records (PubChem)
